Activity calls are given as the source filed them. Calls follow the shape of the dose curve; as a rule, active = well fitted curve in the direction sought with a large enough effect in the repeat runs; inconclusive = weak or mixed curves; inactive = flat fitted curve, though single readings scatter.
Assay: qHTS assay to test for compound auto fluorescence at 460 nm (blue) in HepG2 cells (AID 720687)
Settings: autofluorescence 405/460 nm, 1 h; series mostly up to 91.3 µM
Text: U.S. Tox21 Program National Center for Advancing Translational Sciences [NCATS] NIH Chemical Genomics Center [NCGC] U.S. Environmental Protection Agency [EPA] National Institutes of Environmental Health Sciences [NIEHS] National Toxicology Program [NTP] U.S. Food and Drug Administration [FDA] Tox21 Assay Overview: Compound auto fluorescence often interferes with screening of the compound library against various biological targets and signaling pathways. Some of these compounds may have fluorophoric properties. Such properties may interfere with the assay outputs resulting in false positives and/or negatives. To decrease such complications and ensure the compound activities are relevant in terms of biological response, the Tox21 10K compound library was screened for auto fluorescence. From the fluorophores used as reporter signals in our screening assays, the auto fluorescence equivalencies of compounds against three fluorophores have been evaluated: Triamterene, Fluorescein and Rose Bengal sodium for blue, green and red fluorescence, respectively. The fluorescence intensities were measured using Excitation/Emission wavelengths at 405/460nm, 485/535nm and 540/590nm for blue, green and red labels, respectively. This assay includes the blue fluorescence data.
Tox21 Assay Protocol Summary: 2,000 HepG2 cells in 5 uL of culture medium (MEM containing 10% FBS) per well were dispensed into black wall/clear bottom 1536-well plates using a Multidrop Combi Dispenser (ThermoFisher Scientific, Waltham, MA). The assay plates were incubated overnight at 37 C to allow cell attachment to the well bottom, followed by the transfer of 23 nL compound or DMSO vehicle by a pintool work station (Kalypsys , San Diego, CA). After the assay plates were incubated for 1 hr at 37 C and 5% CO2, fluorescence intensities in the assay plates were measured by an Envision (PerkinElmer, Shelton, CT) plate reader using three labels for measuring blue, green and red fluorescence at […] 460, 535 and 590 nm respectively.
In the case of `CCc1ccccc1O`, the outcome was “inactive”.
For `O=S(=O)(O)c1cc(S(=O)(=O)O)c2c(N=Nc3ccccc3)c(O)ccc2c1`, the outcome was “inactive”.
With `CC(C)Cc1ccccc1` the outcome was “inactive”.
With `C[C@@H](O)[C@H]1C(=O)N2C(C(=O)O)=C(S[C@@H]3CN[C@H](C(=O)N(C)C)C3)[C@H](C)[C@H]12` the outcome was “inactive”.
With `OC[C@@H](O)[C@@H](O)[C@H](O)[C@@H](O)CO` the outcome was “inactive”.
For `O=C1CCCCC1`, the outcome was “inactive”.
In the case of `CC(=O)Nc1ccc(C(=O)O)cc1`, the outcome was “inactive”.
In the case of `Nc1c(S(=O)(=O)O)cc(Br)c2c1C(=O)c1ccccc1C2=O`, the outcome was “inactive”.
For `CC(C)(CO)COC(=O)C(C)(C)CO`, the outcome was “inactive”.
In the case of `CC(C)NCC(O)COc1cccc2ccccc12` (stereo not given), the outcome was “inactive”.
With `NCc1cccc(CN)c1` the outcome was “inactive”.
In the case of `CCCCCCCCCCC=CC1CC(=O)OC1=O` (stereo not given), the outcome was “inactive”.
In the case of `Cc1ccc(C(=O)O)o1`, the outcome was “inactive”.
In the case of `Cc1cc(Cc2ccc(N)c(C)c2)ccc1N`, the outcome was “inactive”.
With `C=C1C2CCC(C2)C1(C)C` (stereo not given) the outcome was “inactive”.
In the case of `C=C(C)C(=O)OCC(CC)(COC(=O)C(=C)C)COC(=O)C(=C)C`, the outcome was “inactive”.
With `CCC(=O)O` the outcome was “inactive”.
With `O=C1N=C(O)CN1/N=C/c1ccc(-c2ccc([N+](=O)[O-])cc2)o1` the outcome was “inactive”.
In the case of `CC(C)(C)C(=O)C1C(=O)c2ccccc2C1=O`, the outcome was “inactive”.
With `C=C(C)C(=O)OCCCCCCCCCCCC` the outcome was “inactive”.
For `NS(=O)(=O)c1cc2c(cc1Cl)NC=NS2(=O)=O`, the outcome was “inactive”.
In the case of `CCCCCCCCCC(=O)O`, the outcome was “inactive”.
In the case of `Cc1ccc(C)c(C)c1`, the outcome was “inactive”.
For `CC(=O)[C@@]1(O)CC[C@H]2[C@@H]3CCC4=CC(=O)CC[C@]4(C)[C@H]3CC[C@@]21C`, the outcome was “inactive”.
For `O=C(O)c1cc(-c2ccccc2)nc2ccccc12`, the outcome was “inactive”.
In the case of `c1ccc2ccccc2c1`, the outcome was “inactive”.
With `CN(CCOc1ccc(CC2SC(=O)NC2=O)cc1)c1ccccn1` (stereo not given) the outcome was “inactive”.
In the case of `CCOC(=O)[C@H](CCc1ccccc1)N[C@@H](C)C(=O)N1Cc2ccccc2C[C@H]1C(=O)O`, the outcome was “inactive”.
With `ClC1=C(Cl)C(Cl)(Cl)C(Cl)=C1Cl` the outcome was “inactive”.
In the case of `NC(=O)/N=N/C(N)=O`, the outcome was “inactive”.
In the case of `Oc1ccc2ccccc2c1`, the outcome was “inactive”.
With `c1ccc2[nH]cnc2c1` the outcome was “inactive”.
In the case of `CN(C)c1cccc(O)c1`, the outcome was “inactive”.
In the case of `O=[N+]([O-])c1cccc(Cl)c1`, the outcome was “inactive”.
For `CCOC(=O)/C=C\C(=O)OCC`, the outcome was “inactive”.
With `CCCCC/C=C\C/C=C\CCCCCCCC(=O)OC` the outcome was “inactive”.
For `CCC(C)C=O` (stereo not given), the outcome was “inactive”.
In the case of `O=C1O[C@H](CO)[C@@H](O)[C@H](O)[C@H]1O`, the outcome was “inactive”.
With `C=CC(=O)OCCCCCCCC(C)C` the outcome was “inactive”.
For `O=c1c(-c2ccc(O)cc2)coc2cc(O)ccc12`, the outcome was “inactive”.
